Source: PubChem (several laboratories)
Hits are enriched below; roughly 3.3% of the tested compounds scored in any of these assays.
UHRF1 MBD2 ctr: UHRF1 methylated DNA binding inhibitors, primary screen, counter-screen for MBD2 inhibitor project, biochemical, TR-FRET, human UHRF1, single concentration | UHRF1 binding to methylated oligo | E3 ubiquitin-protein ligase UHRF1 (Homo sapiens), Q96T88 | actives 0.75% (n = 370,000) | inhibition, % at 4.4 µM; in the data active means inhibition above about 21%;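 further: UHRF1 SRA domain binding a hemimethylated CpG hairpin DNA probe; 0% = median of test compound wells and 100% = reference inhibitor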
M18AAP inhibitor: PfM18AAP inhibitors, malaria aminopeptidase, primary screen, biochemical, QFRET, recombinant enzyme | M18 aspartyl aminopeptidase (Plasmodium falciparum 3D7) | H-Glu-NHMec fluorogenic cleavage | inhibition, % at 7.35 µM | actives 1.2% (n = 290,000) | AID 1822, 2009;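 active means inhibition above the campaign mean inhibition over all tested compounds plus 3 SD, cut at about 28% in these data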;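 further: 0% = plate median of test compound wells and 100% = 2 mM ZnCl2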
PRMT1 inh: PRMT1 methyltransferase inhibitors, primary screen, biochemical, fluorescence polarization; Protein arginine N-methyltransferase 1 (Homo sapiens), Q99873; recombinant PRMT1, activity-based probe fluorescence polarization; inhibition, % at 2.79 µM; actives 1.3% (n = 370,000);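 active means inhibition above about 21% made by adding two undisclosed values, limit read from the data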
MBD2 DNA inh: inhibitors of MBD2 binding to methylated DNA, primary screen, biochemical, TR-FRET, DNA-binding domain, human; Methyl-CpG-binding domain protein 2 (Homo sapiens), Q9UBB5; MBD2 binding to methylated oligonucleotide; inhibition, % at 4.4 µM; actives 0.31% (n = 370,000); AID 686964, 2013; in the data active means inhibition above about 13%
Target sequence (Q9UBB5 whole entry, looked up, the tested form may be a part): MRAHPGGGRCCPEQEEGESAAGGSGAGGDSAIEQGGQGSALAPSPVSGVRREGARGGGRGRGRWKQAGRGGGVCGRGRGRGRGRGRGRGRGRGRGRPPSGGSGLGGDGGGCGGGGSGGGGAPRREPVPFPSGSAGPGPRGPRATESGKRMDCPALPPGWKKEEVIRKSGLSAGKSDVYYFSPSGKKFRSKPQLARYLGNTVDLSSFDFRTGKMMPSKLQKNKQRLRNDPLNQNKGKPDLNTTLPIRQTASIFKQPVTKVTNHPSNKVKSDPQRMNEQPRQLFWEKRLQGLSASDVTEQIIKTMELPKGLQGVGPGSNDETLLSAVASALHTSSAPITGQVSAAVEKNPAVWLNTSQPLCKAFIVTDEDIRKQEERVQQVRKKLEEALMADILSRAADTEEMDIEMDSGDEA
PfG6PD inh: PfG6PD enzyme inhibitors, primary screen, biochemical, fluorescence intensity, uHTS | PfGluPho enzyme, NADPH resazurin-diaphorase fluorescence | inhibition, % at 20 µM | actives 0.78% (n = 350,000) | glucose-6-phosphate dehydrogenase-6-phosphogluconolactonase (Plasmodium falciparum 3D7) | AID 504690, 2011;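 active means inhibition reaching at least a set limit at 20 µM in the primary screen, cut at about 59% in these data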;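 further: 0% = DMSO wells with substrate and 100% = DMSO wells lacking glucose-6-phosphate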
PfG6PD confirm: PfG6PD inhibitors, hit retest, confirmation, biochemical, fluorescence intensity, single concentration. shares compounds with PfG6PD inh. recombinant PfGluPho, NADPH-diaphorase-resazurin fluorescence. inhibition, % at 20 µM. actives 34% (n = 2,400);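 active means inhibition of at least 50% at 20 µM in any single replicate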;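 further: 0% = DMSO with substrate and 100% = DMSO lacking glucose-6-phosphate substrate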
Diaphorase 10uM: diaphorase inhibitors and chemical oxidizers, confirmation, counter-screen for P. falciparum G6PD inhibitor project, biochemical, fluorescence intensity, 10 µM NADPH. shares compounds with PfG6PD inh. diaphorase-coupled resazurin reduction, NADPH 10 uM. inhibition, % at 20 µM. actives 39% (n = 820). AID 504862, 2011;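 active means average inhibition reaching 50% or more with the compound at 20 µM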;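 further: resorufin red fluorescence formed as diaphorase reduces resazurin using NADPH; 0% = DMSO with enzyme and 100% = DMSO without enzyme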
Diaph ctr 30uM: diaphorase inhibitors and chemical oxidizers, confirmation, counter-screen for P. falciparum G6PD inhibitor project, biochemical, fluorescence intensity, 30 µM NADPH; actives 29% (n = 820); shares compounds with PfG6PD inh; AID 504863, 2011; Diaphorase/resazurin coupled assay, resorufin fluorescence; inhibition, % at 20 µM;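 active means inhibition averaging 50% or more, tested at 20 µM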;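 further: 0% = DMSO with enzyme and 100% = DMSO wells lacking diaphorase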
* marks the source's active call; other numbers are inactive results; nt = no result shown.

SMILES	UHRF1 MBD2 ctr	M18AAP inhibitor	PRMT1 inh	MBD2 DNA inh	PfG6PD inh	PfG6PD confirm	others
CCC(=O)Nc1sc2c(c1C(N)=O)CCN(Cc1ccccc1)C2	1	18	5	4	17	nt
COc1ccc([N+](=O)[O-])cc1/C=N/NC(=O)CNC(=O)C(c1ccccc1)c1ccccc1	2	8	1	4	139*	86*	Diaphorase 10uM=85*;Diaph ctr 30uM=80*
COC(=O)C1CN(Cc2ccc(F)cc2)CCS(=O)(=O)N1Cc1ccc(C(F)(F)F)cc1 (stereo not drawn)	2	nt	0	-4	nt	nt
Cn1ccnc1C(O)c1ccccc1 (stereo not drawn)	1	-15	3	2	-4	nt
COC(=O)c1ccc(/C=C/c2ccc3cccc(OC)c3n2)cc1	-3	3	-1	-5	74*	26
CC(Nc1cc(N2CCN(S(=O)(=O)N(C)C)CC2)ccc1[N+](=O)[O-])c1ccccc1 (stereo not drawn)	-3	-2	-1	2	88*	23
CCCCOC(=O)C1=C(C)Nc2ncnn2C1c1ccc(OCC)c(OC)c1 (stereo not drawn)	2	-2	0	0	62*	29
O=C(Nc1ccc(N2CCOCC2)cc1)c1ccc2ncsc2c1	0	nt	22*	3	66*	22
CCn1c(SCC(=O)Nc2ccc(C)cc2)nnc1-c1cnccn1	0	-2	2	2	68*	16
CC1=CC(=O)C(C(C)C)=C/C1=N\OS(=O)(=O)c1ccc(F)cc1	2	nt	9	1	nt	nt
CN(C)CC1CCC/C(=C/c2ccc(Cl)cc2)C1=O (stereo not drawn)	0	nt	3	2	60*	21
O=C(CCS(=O)(=O)c1ccc(Cl)cc1)Nc1ccccc1Br	2	-4	1	4	-2	nt
CCCCNc1cccc2c1S(=O)(=O)N[C@H](CC(C)C)CO2	4	nt	0	4	nt	nt
O=C(N/N=C/c1ccc(N2CCOCC2)o1)c1cccc([N+](=O)[O-])c1	-4	23	7	1	70*	-21
COC1C=CC(CNC(=O)c2cc3c(=O)n4cccc(C)c4nc3n2C)(OC)O1 (stereo not drawn)	69*	0	1	2	79*	-7
O=C(CCCl)N1c2ccccc2C=Cc2ccccc21	0	nt	-2	-3	-9	nt
NS(=O)(=O)c1ccc(NC(=S)NC(=O)C2CCCCC2)cc1	4	9	-2	-5	9	nt
Cc1ccc(/C=C/C(=O)OCC(=O)c2ccc3c(c2)NC(=O)CO3)o1	-2	nt	17	-5	71*	-9
CC(NC(=O)/C(C#N)=C/c1ccc([N+](=O)[O-])o1)c1ccccc1 (stereo not drawn)	-2	10	18	-1	92*	69*	Diaphorase 10uM=64*;Diaph ctr 30uM=66*
COc1ccc(/C(N)=N/OC(=O)c2ccco2)cc1OC	-4	1	-1	3	12	nt
[O-][N+]1=c2ccc(Nc3ccccc3)cc2=NC12CCCCC2	-13	13	2	-23	61*	0
CN(CC(=O)NCc1ccc(F)cc1)Cc1cccc(Cl)c1	-2	0	0	0	11	nt
Nn1c(SCc2cccc3ccccc23)nnc1-c1n[nH]c2c1CCC2	-2	nt	-9	-1	nt	nt
Cc1ccc(S(=O)(=O)NCCCc2ccc3c(c2)[C@]2(CCC[C@@H](OCc4ccccc4)[C@@H]2NC(=O)CCc2ccccc2)C(=O)N3Cc2ccccc2)cc1	1	nt	-4	2	nt	nt
O=C(CSc1nnc(SCc2cccc3ccccc23)s1)Nc1ccc(S(=O)(=O)Nc2nccs2)cc1	0	nt	-5	-3	nt	nt
SMILES	UHRF1 MBD2 ctr	M18AAP inhibitor	PRMT1 inh	MBD2 DNA inh	PfG6PD inh	PfG6PD confirm	others
CC(C)=CC(=O)N1CCC(Oc2cccc(C(=O)NCc3ccccn3)c2)CC1	1	nt	8	0	-6	nt
Cc1cccc(NC(=O)c2ccc(N(C)C3CCCCC3)c([N+](=O)[O-])c2)n1	-2	-3	1	0	60*	-9
COc1cccc(Nc2nnc(Cc3cccnc3)c3ccccc23)c1	4	-1	0	3	19	nt
CCC1(C)CC(C(N)=S)CCO1 (stereo not drawn)	4	-1	7	0	81*	64*	Diaphorase 10uM=-13;Diaph ctr 30uM=-15
COCCCNC(=O)c1nnn2c1nc(N)c1cc(Cl)ccc12	-3	nt	-2	4	nt	nt
CC(=O)C1=C(c2ccccc2)NC(=S)NC1c1cc(Cl)c(OC(C)C)c(Cl)c1 (stereo not drawn)	-3	-13	-2	-5	25	nt
COCCN(C[C@@H]1[C@H](c2ccccc2)[C@H](CO)N1c1nc(C)c(C)s1)S(=O)(=O)c1ccccc1[N+](=O)[O-]	1	nt	-2	-3	nt	nt
O=C(NC1CC1)c1sc2cc([N+](=O)[O-])ccc2c1Cl	-7	-5	-1	-7	13	nt
CN1CC(=O)N(CC(=O)Nc2ccc(N(C)C)cc2)c2ccccc2C1=O	1	9	-1	-8	63*	6
CC1(OC(=O)CCc2ccccc2)C(=O)C=C2C=C(c3ccc(C#N)cc3)N(c3ccccc3)C=C2C1=O (stereo not drawn)	5	nt	-2	8	72*	23
O=C(COC(=O)c1ccccc1C(=O)c1ccc(Cl)cc1)NCc1ccccc1	-1	1	-2	2	81*	45
C/C(Cn1nnc([N+](=O)[O-])n1)=N\NC(=O)c1ccccc1Cl	4	-6	-4	9	56	nt
CC(C)C1=CC(=NS(=O)(=O)c2cccc([N+](=O)[O-])c2)C=C(C(C)C)C1=O	-2	-10	1	-4	78*	0
CCOC(=O)c1cc(-c2ccccc2)sc1NC(=O)c1ccc(OC)c(OC)c1	1	22	1	-2	78*	47
COC(=O)c1cc(-c2ccc3ccccc3c2)c(=O)n2c1CCC2	-1	nt	-2	0	nt	nt
